Test results taken from the supplement of paper PMC6522484.
± gives the standard deviation of the averaged measurements.

Assays:
DLD1 [1] = experiment: cell viability (CellTiter-Glo) relative to plate median (fraction of plate median); higher = more viable cells; settings: 5 µM; treatment time 24 h; reporter: 7TFP
Method in brief: (§1)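 Colorectal cancer cell lines stably carrying lentiviral TCF/Wnt firefly luciferase reporters (7TFP or TCF4/Wnt) were plated in 384-well plates and, 24 h later, given library compounds at a final 5 µM for 24 h. Firefly luciferase or CellTiterGlo luminescence was read on parallel plates with a Tecan F500 reader. Each well's signal was normalised to the plate median in webcellHTS2 (additive, without log transformation). Values are the mean of two independent replicates.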

HCT116 = experiment: as above; settings: 5 µM; treatment time 24 h; reporter: TCF4/Wnt
Method in brief: as §1

SW480 [2] = experiment: as above; settings: 5 µM; treatment time 24 h; reporter: 7TFP
Method in brief: as §1

DLD1 [3] = experiment: TCF/Wnt firefly luciferase reporter signal relative to plate median (fraction of plate median); higher = higher Wnt reporter signal; settings: 5 µM; treatment time 24 h; reporter: 7TFP
Method in brief: as §1

SW480 [4] = experiment: as above; settings: 5 µM; treatment time 24 h; reporter: 7TFP
Method in brief: as §1

Row | SMILES | cell viability (DLD1 [1]) | cell viability (HCT116) | cell viability (SW480 [2]) | TCF/Wnt firefly luciferase reporter signal (DLD1 [3]) | TCF/Wnt firefly luciferase reporter signal (SW480 [4])
1 | C1CNCCN1 | 1.004 ± 0.0092 | 0.96 ± 0.071 | 0.987 ± 0.018 | 1.25 ± 0.021 | 1.05 ± 0.042
2 | C[C@]12CCC[C@H](O1)c1c(cc3c(c1O)C(=O)c1c(O)cc(O)cc1C3=O)O2 [Averufin (Isoform A, Compound ID 7507)] | 1.01 ± 0.12 | 1.05 ± 0.14 | 1.04 ± 0.088 | 0.896 ± 0.16 | 0.972 ± 0.083
3 | FC(F)(F)COCC(F)(F)F | 0.944 ± 0.047 | 0.922 ± 0.041 | 0.99 ± 0.029 | 0.762 ± 0.016 | 0.825 ± 0.1
4 | CCOC(=O)c1c(C)cc(O)cc1O | 1.11 ± 0.085 | 1.01 ± 0.09 | 1.07 ± 0.014 | 1.06 ± 0.14 | 1.08 ± 0.042
5 | COc1cccc(OC)c1C(=O)N[C@@H]1C(=O)N2[C@@H]1SC(C)(C)[C@@H]2C(=O)O | 1.05 ± 0.071 | 1.17 ± 0.042 | 1.07 ± 0.035 | 1.14 ± 0.21 | 1.06 ± 0.16
6 | CC(=O)O[C@@H]1C[C@@]2(C)C(CC[C@@H]2C(C)=O)C2CCC3=CC(=O)CC[C@]3(C)C21 (stereo not given in full) | 0.943 ± 0.019 | 1.09 ± 0.042 | 0.976 ± 0.024 | 1.02 ± 0.031 | 0.965 ± 0.033
7 | CC1=C(C(=O)O)N2C(=O)[C@@H](NC(=O)[C@H](N)c3ccc(O)cc3)[C@H]2SC1 | 0.977 ± 0.016 | 0.956 ± 0.063 | 0.949 ± 0.086 | 0.907 ± 0.14 | 0.918 ± 0.13
8 | CC(=O)O[C@H]1CC[C@@]2(C)[C@@H](CC[C@@H]3[C@@H]2CC(=O)[C@]2(C)[C@@H]4[C@H](C[C@@H]32)O[C@]2(CC[C@@H](C)CO2)[C@H]4C)C1 | 0.907 ± 0.018 | 0.934 ± 0.047 | 0.9615 ± 0.0035 | 0.858 ± 0.038 | 0.995 ± 0.16
9 | C[C@@H]1O[C@@H](O[C@H]2[C@H](Oc3cc(O)c4c(=O)cc(-c5ccc(O)cc5)oc4c3)O[C@H](CO)[C@@H](O)[C@@H]2O)[C@H](O)[C@H](O)[C@H]1O | 1.04 ± 0.035 | 1.03 ± 0.054 | 0.98 ± 0.015 | 0.989 ± 0.013 | 1.02 ± 0.079
10 | O=C(Oc1ccccc1C(=O)O)c1ccccc1O | 1.02 ± 0.014 | 0.961 ± 0.054 | 1.03 ± 0.014 | 1.06 ± 0.14 | 1.02 ± 0.18
11 | CCC(=O)OCC(=O)[C@@]1(OC(=O)CC)[C@H](C)CC2C3C([C@@H](O)C[C@@]21C)[C@@]1(C)C=CC(=O)C=C1C[C@H]3Cl (stereo not given in full) | 1.01 ± 0.014 | 1.02 ± 0.014 | 0.975 ± 0.0057 | 0.9755 ± 0.0078 | 0.926 ± 0.049
12 | N=C(N)N | 0.982 ± 0.025 | 0.95 ± 0.16 | 1.02 ± 0.014 | 0.924 ± 0.076 | 1.025 ± 0.0071
13 | COc1cc(C2Oc3cc([C@H]4Oc5cc(O)cc(O)c5C(=O)[C@@H]4O)ccc3OC2CO)ccc1O (stereo not given in full) | 1.09 ± 0.042 | 1.12 ± 0.16 | 1.02 ± 0.014 | 0.993 ± 0.081 | 0.967 ± 0.2
14 | CC(=O)c1c2c(c(C)n1-c1ccccc1C(=O)O)C(=O)c1c(O)cccc1C2=O [Bhimamycin D] | 1.02 ± 0.048 | 0.863 ± 0.025 | 0.969 ± 0.072 | 1.05 ± 0.11 | 1.08 ± 0.042
15 | Cc1nc2ccccc2c(=O)[nH]1 [2-Methyl-3H-quinazoline-4-on] | 0.991 ± 0.011 | 1.06 ± 0.064 | 0.979 ± 0.044 | 1.01 ± 0.09 | 1.1 ± 0.021
16 | COC(=O)[C@H]1[C@H]2C[C@H]3c4[nH]c5cc(OC)ccc5c4CCN3C[C@H]2C[C@@H](OC(=O)c2cc(OC)c(OC)c(OC)c2)[C@@H]1OC | 0.96 ± 0.057 | 1 ± 0.11 | 0.905 ± 0.011 | 1.18 | 0.9565 ± 0.0021
17 | CC(C)OC(=O)C(C)(C)Oc1ccc(C(=O)c2ccc(Cl)cc2)cc1 | 1.08 ± 0.071 | 1.045 ± 0.0071 | 1.04 | 0.917 ± 0.14 | 0.939 ± 0.015
18 | CCCCCNC(=N)N/N=C/c1c[nH]c2ccc(OC)cc12 | 0.877 ± 0.1 | 0.964 ± 0.031 | 1.045 ± 0.0071 | 1.1 ± 0.028 | 1.045 ± 0.0071
19 | CC(=O)O[C@H]1C[C@@H](OC(C)=O)C(C)(C)C2CC(=O)[C@]3(C)C(CC[C@@]4(C)[C@H](C(=O)O)OC(=O)C5OC543)[C@]21C (stereo not given in full) | 0.985 ± 0.093 | 0.922 ± 0.028 | 1.01 ± 0.032 | 0.826 ± 0.027 | 0.95 ± 0.21
20 | NS(=O)(=O)c1cc2c(cc1Cl)N=CNS2(=O)=O | 0.965 ± 0.093 | 0.973 ± 0.081 | 0.891 ± 0.018 | 0.828 ± 0.18 | 0.984 ± 0.011
21 | O=c1c(O)c(-c2ccccc2)oc2cc(O)ccc12 | 1 ± 0.05 | 1.06 ± 0.057 | 1.035 ± 0.0071 | 1.01 ± 0.044 | 0.925 ± 0.1
22 | C[C@@H]1CC[C@]2(C(=O)O[C@@H]3O[C@H](CO)[C@@H](O)[C@H](O)[C@H]3O)CC[C@]3(C)C(=CC[C@@H]4[C@@]5(C)C[C@@H](O)[C@H](O)[C@@](C)(CO)[C@@H]5CC[C@]43C)[C@@H]2[C@]1(C)O [Nigaichigoside F1] | 1.17 ± 0.11 | 1.02 ± 0.072 | 1.05 ± 0.042 | 1.08 ± 0.028 | 1.06 ± 0.24
23 | O=C(O)c1cc2ccccc2[nH]1 [Indol-2-carboxylic acid] | 0.972 ± 0.097 | 0.92 ± 0.016 | 0.9215 ± 0.0064 | 0.8775 ± 0.005 | 0.955 ± 0.042
24 | CN1CCCC(n2nc(Cc3ccc(Cl)cc3)c3ccccc3c2=O)CC1 (stereo not given) | 1.01 ± 0.021 | 1.015 ± 0.0071 | 1.045 ± 0.0071 | 1.17 ± 0.17 | 1.06 ± 0.057
25 | CC(=O)O[C@@H]1C[C@H]2C(C)(C)[C@@H](O)CC[C@]2(C)[C@H]2CC[C@@]3(C)[C@H](c4ccoc4)OC(=O)[C@H]4O[C@]43[C@@]21C [beta-DIHYDROGEDUNOL] | 0.978 ± 0.028 | 1.08 ± 0.078 | 0.984 ± 0.021 | 1.02 ± 0.035 | 1.12 ± 0.085
26 | COc1cc(OC)cc(OC)c1 | 1.03 ± 0.028 | 1.02 ± 0.028 | 1.015 ± 0.0071 | 1.13 ± 0.028 | 1.1 ± 0.11
27 | CC(=O)OCC(=O)[C@@]1(O)[C@H](OC(C)=O)C[C@H]2[C@@H]3CCC4=CC(=O)C=C[C@]4(C)[C@@]3(F)[C@@H](O)C[C@@]21C | 1.01 ± 0.069 | 1.09 ± 0.057 | 1.03 ± 0.052 | 1.1 ± 0.26 | 0.894 ± 0.069
28 | CC12CCC(CC1=O)C2(C)C (stereo not given) | 0.974 ± 0.037 | 0.941 ± 0.2 | 1.04 ± 0.05 | 1.02 ± 0.061 | 0.969 ± 0.14
29 | COc1cc(/C=C/C(=O)N2CCC=CC2=O)cc(OC)c1OC | 0.939 ± 0.037 | 0.717 ± 0.099 | 1.11 ± 0.042 | 0.704 ± 0.14 | 0.773 ± 0.095
30 | NC12CC3CC(CC(C3)C1)C2 | 0.979 ± 0.028 | 0.944 ± 0.058 | 1.04 ± 0.021 | 0.908 ± 0.34 | 1.025 ± 0.0071
